Experimental findings from PubChem BioAssay (NCI) are described below.

The panel holds about 83,000 compounds, 20% with a hit somewhere; the sample as a whole holds those more often.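 A percent growth of 40 corresponds to 60% growth inhibition; 0 means no net growth; -100 means all cells died. Active threshold: below 10.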 Unmarked numbers belong to inactive results. Activity calls are given as the source filed them.

Some test systems named below: NCI-H23 lung; NCI-H226 lung; NCI-H322M lung; HOP-62 NSCLC; NCI-H460 lung; HOP-92 NSCLC; NCI-H522 lung; A549/ATCC NSCLC; 786-0 renal; COLO 205 colon; DU-145 prostate; K-562 leukemia; MDA-MB-231 breast; RXF 393 renal; SF-268 CNS; SF-295 CNS; SF-539 CNS; UACC-257 melanoma; M14 melanoma.
What all share (assay): NCI-60 one-dose screen, 48 h (100 = growth as untreated, 0 = no growth, -100 = all killed)
Holding throughout (settings): 10 µM

On to `CCN1CCOC1C(C)C` (configuration not stated), for which the growth was 102% in the assay with NCI-H23 lung; 109% with NCI-H226 lung; 103% in the assay with NCI-H322M lung; 99.5% with HOP-62 NSCLC; 107% in the assay on NCI-H460 lung; 114% in the assay with HOP-92 NSCLC. In addition, the growth with NCI-H522 lung is 97.1%; in the assay on A549/ATCC NSCLC, 101%; with 786-0 renal, 94.2%; in the assay on COLO 205 colon, 110%; in the assay on DU-145 prostate it was 110%; with K-562 leukemia, 90.3%. Further, the growth is 99.2% in the assay with MDA-MB-231 breast; 109% in the assay on RXF 393 renal; 102% in the assay with SF-268 CNS; 105% in the assay on SF-295 CNS; 95% in the assay on SF-539 CNS; 104% with UACC-257 melanoma. The growth with M14 melanoma is 93.7%.

As for `COc1cc(-c2nc(-c3nnc(-c4cccnc4)o3)c3ccccn23)cc(OC)c1OC`, the growth in the assay on NCI-H23 lung was 101%; with NCI-H226 lung, 86%; in the assay with NCI-H322M lung, 101%; in the assay with HOP-62 NSCLC, 102%; in the assay with NCI-H460 lung, 109%; in the assay on HOP-92 NSCLC, 100%. The growth with NCI-H522 lung was 94.7%; with A549/ATCC NSCLC, 93.9%; with 786-0 renal, 89.1%; in the assay with COLO 205 colon, 119%; with DU-145 prostate, 114%; with K-562 leukemia, 95.4%. The growth in the assay with MDA-MB-231 breast is 97.7%; in the assay with RXF 393 renal it was 115%; with SF-268 CNS, 95.7%; in the assay on SF-295 CNS it was 79.5%; in the assay on SF-539 CNS, 107%; in the assay on UACC-257 melanoma, 104%. The growth with M14 melanoma was 110%.

Take `Cc1ccc(S(=O)(=O)Oc2ccccc2-c2ccccc2)cc1`: the growth was 47.2% in the assay on NCI-H23 lung; 53.5% in the assay on NCI-H226 lung; 47.9% in the assay with NCI-H322M lung; 42% in the assay on HOP-62 NSCLC; 9.27% (active) in the assay with NCI-H460 lung; 33% in the assay on HOP-92 NSCLC. For the same compound, the growth was 15% in the assay on NCI-H522 lung; 42.4% with A549/ATCC NSCLC; 38.4% in the assay with 786-0 renal; 8.93% (active) in the assay on COLO 205 colon; 34% in the assay on DU-145 prostate; 15.3% in the assay on K-562 leukemia. In addition, the growth was 55.9% in the assay on MDA-MB-231 breast; 28.9% in the assay with RXF 393 renal; 42.5% in the assay on SF-268 CNS; 8.37% (active) in the assay with SF-295 CNS; 8.87% (active) with SF-539 CNS; 54.4% in the assay with UACC-257 melanoma. The growth in the assay on M14 melanoma was 6.11% (active).

Regarding `O=C(c1ccccc1)C(Sc1ccccc1)c1ccccc1` (configuration not stated), the growth with NCI-H23 lung was 76.4%; in the assay with NCI-H226 lung it was 94%; with NCI-H322M lung, 108%; in the assay with HOP-62 NSCLC, 93%; in the assay with NCI-H460 lung, 67.8%; in the assay on HOP-92 NSCLC, 67.2%. The growth in the assay with NCI-H522 lung is 62.4%; with A549/ATCC NSCLC, 92%; in the assay with 786-0 renal, 104%; in the assay with COLO 205 colon it was 108%; in the assay with DU-145 prostate, 29.7%; in the assay with K-562 leukemia, 84.5%. Moreover, the growth in the assay on MDA-MB-231 breast was 89.2%; in the assay on RXF 393 renal, 80.7%; in the assay with SF-268 CNS, 92.6%; in the assay with SF-295 CNS, 113%; in the assay on SF-539 CNS, 99.5%; in the assay on UACC-257 melanoma, 98.8%. The growth in the assay on M14 melanoma was 94.5%.

In the case of `COc1cc(Cn2c(-c3ccccc3)c(Cl)c3c2-c2oncc2CC3)cc(OC)c1`, the growth was 72.2% in the assay on NCI-H23 lung; 109% in the assay with NCI-H226 lung; 68.5% in the assay with NCI-H322M lung; 102% with HOP-62 NSCLC; 46.3% in the assay with NCI-H460 lung; 51.7% with HOP-92 NSCLC. The growth in the assay with NCI-H522 lung was 9.45% (active); with A549/ATCC NSCLC it was 53.5%; with 786-0 renal it was 74.7%; with COLO 205 colon, 113%; in the assay with DU-145 prostate it was 95.9%; in the assay with K-562 leukemia it was 12.9%. Further, the growth in the assay with MDA-MB-231 breast was 67.5%; with RXF 393 renal, 115%; in the assay on SF-268 CNS it was 68.8%; in the assay with SF-295 CNS, 61%; in the assay with SF-539 CNS it was 93.9%; in the assay on UACC-257 melanoma it was 86%. Also, in the assay with M14 melanoma, the growth was 79%.

For `COc1ccc(Cn2cc3c(c2-c2cc(OC)c(OC)c(OC)c2)CCc2cnoc2-3)cc1[N+](=O)[O-]`, the growth in the assay with NCI-H23 lung is 26.1%; with NCI-H226 lung it was 47.5%; in the assay with NCI-H322M lung, 26.7%; in the assay on HOP-62 NSCLC it was 56.6%; in the assay on NCI-H460 lung, 7.93% (active); in the assay with HOP-92 NSCLC, 64%. In addition, the growth in the assay on NCI-H522 lung is 46.2%; in the assay on A549/ATCC NSCLC it was 34%; in the assay with 786-0 renal, 34.3%; in the assay on COLO 205 colon it was 1.15% (active); with DU-145 prostate, 10.1%; with K-562 leukemia it was 15.3%. In addition, the growth with MDA-MB-231 breast is 25.6%; with RXF 393 renal it was 10.5%; with SF-268 CNS, 47.6%; with SF-295 CNS, -15.3% (active); in the assay with SF-539 CNS, -10.5% (active); in the assay on UACC-257 melanoma, 78.1%. Further, in the assay with M14 melanoma, the growth is 11.4%.

In the case of `CCOC(=O)c1cc2c(n1Cc1cc(OC)cc(OC)c1)-c1oncc1CC2`, the growth with NCI-H23 lung was 38.4%; in the assay with NCI-H226 lung it was 30.5%; in the assay with NCI-H322M lung, -1.31% (active); in the assay on HOP-62 NSCLC, 58%; with NCI-H460 lung, 9.46% (active); with HOP-92 NSCLC, 80%. Moreover, the growth in the assay with NCI-H522 lung was 4.32% (active); in the assay with A549/ATCC NSCLC it was 29%; in the assay with 786-0 renal, 33.7%; in the assay with COLO 205 colon, 1.38% (active); in the assay on DU-145 prostate, 13.8%; with K-562 leukemia, 16.7%. In addition, the growth with MDA-MB-231 breast was 30.4%; with RXF 393 renal, 18.7%; in the assay on SF-268 CNS, 50.5%; in the assay with SF-295 CNS, -4.53% (active); in the assay with SF-539 CNS, -7.41% (active); in the assay on UACC-257 melanoma, 60.5%. Also, the growth with M14 melanoma is 1.54% (active).

For the compound `COc1ccc(C(=O)n2nc(CC(=O)NCc3ccccc3)nc2N)cc1`, the growth with NCI-H23 lung was 108%; with NCI-H226 lung, 106%; in the assay with NCI-H322M lung, 95.4%; in the assay with HOP-62 NSCLC it was 108%; with NCI-H460 lung, 115%; in the assay with HOP-92 NSCLC it was 111%. For the same compound, the growth with NCI-H522 lung was 104%; in the assay with A549/ATCC NSCLC, 109%; in the assay on 786-0 renal it was 97%; in the assay with COLO 205 colon it was 117%; with DU-145 prostate, 115%; in the assay with K-562 leukemia, 95.7%. Besides, the growth in the assay on MDA-MB-231 breast was 96.2%; in the assay on RXF 393 renal it was 118%; in the assay with SF-268 CNS, 108%; in the assay with SF-295 CNS it was 108%; with SF-539 CNS, 112%; with UACC-257 melanoma, 105%. In the assay with M14 melanoma, the growth was 101%.
